Screening results from PubChem BioAssay.
DT40 TDP1 CPT = growth inhibition of DT40 Tdp1-/-;hTDP1 cells with camptothecin (screen for TDP1 inhibitors); actives 12% (n = 420,000); Potency, µM (doses to about 46.2 µM), usual class: inhibitors; AID 686979; chicken DT40 Tdp1-/-;hTDP1 cells + 20 nM CPT, ATP luminescence, 48 h; note: nearly all actives have a fitted effect of over 55% in size
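Cell growth measured by CellTiter-Glo luminescence after a minimum 48 h, 37 C compound exposure with 20 nM CPT in Tdp1-knockout DT40 cells stably expressing hTDP1, seeded 400/well; qHTS titration format.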
uPA generation = blocks generation of uPA at the cell surface; cell surface uPA generation assay, qHTS; Potency, µM (doses to about 38.3 µM), most hits filed as inhibitors; actives 0.31% (n = 330,000); active = well fitted inhibition curve with a large enough effect; inconclusive = small, poorly fitted or top-dose-only effect; inactive = no such curve, though single readings can be large or run the other way; tested in mouse RAW 264.7 cells; note: nearly all actives have a fitted effect of over 55% in size
IL-1B inflam inh = blocks inflammasome-driven IL-1 beta release; actives 4.7% (n = 360,000); THP-1 LPS/ATP IL-1B secretion, AlphaLISA, 16 h; active compounds read low; AID 743279; activity change, % at 57.5 µM; in the data active = activity change below about -50%; inconclusive = mostly about -30% to -49%
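THP-1 cells pretreated 1 hr with compounds (up to 57.5 uM final), then stimulated with LPS (250 ng/mL final) plus ATP (1.25 mM final); secreted IL-1B measured by AlphaLISA after 16 hr, decreased signal indicating inhibition.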
HT1080-NT tox = kills 2HG-producing HT-1080-NT fibrosarcoma cells; HT-1080-NT fibrosarcoma viability, CellTiter-Glo ATP luminescence, 48 h; Potency, µM (titrated, usually from 46.1 µM), actives largely listed as cytotoxic; actives 1.6% (n = 360,000); AID 686970;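 note: NT is the 2HG producing partner of a matched IDH1 knockdown line; nearly all actives have a fitted effect of over 55% in size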
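750 cells/well, RPMI + 5% FBS; 2 h settle, compound pin-transfer, 48 h at 37 degrees C. CellTiter-Glo 10 min RT, luminescence. Normalized to DMSO and media-only wells.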
HT1080 IDH1KD tx = toxicity to HT-1080 IDH1 knockdown cells (counter line). HT-1080 IDH1 knockdown viability, ATP luminescence, 48 h. actives 2% (n = 360,000). Potency, µM (titrated, usually from 46.1 µM), hits mostly cytotoxic
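In this qHTS, HT-1080 cells depleted of IDH1 are exposed for 48 h at 37 °C to compound titrations. Toxicity is scored from CellTiter-Glo luminescence, with DMSO as full viability and medium alone as none.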
TDP1 cell noCPT = qHTS for Inhibitors of human tyrosyl-DNA phosphodiesterase 1 (TDP1): qHTS in cells in absence of CPT; DT40 Tdp1-/- hTDP1 cells, no CPT, ATP luminescence, 48 h; Potency, µM (highest dose often 46.2 µM), hits mostly inhibitors; actives 15% (n = 420,000); AID 686978, 2013; note: nearly all actives have a fitted effect of over 55% in size
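Growth kinetics read by CellTiter-Glo luminescence after ≥48 hr at 37 °C. Cells: DT40 Tdp1-/- stably carrying human TDP1, 400 per well, compound exposure in the absence of CPT (DMSO vehicle).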
Numbers stand for hits. This is a sample that favours compounds with a hit; in the whole collection about 19% have one here. Unless noted, calls come from the whole dose curve; as a rule, active = well fitted curve in the direction sought with a large enough effect; inconclusive = small, poorly fitted or top-dose-only effect, or another doubt; inactive = no such curve, though single readings can be large; an effect the other way counts as inactive or inconclusive.

O=C(NCc1ccccc1)C1CCN(c2ncnc3c2nc2n3CCCCC2)CC1 was read as DT40 TDP1 CPT inactive and TDP1 cell noCPT inactive.
`O=C1CCC(C(=O)OCC(=O)Nc2ccc(SC(F)F)cc2)=NN1` gave DT40 TDP1 CPT inactive, IL-1B inflam inh inactive, HT1080-NT tox inactive, HT1080 IDH1KD tx inactive and TDP1 cell noCPT inactive.
For COc1cccc(-n2c(-c3ccccc3F)nc3c(cnn3-c3ccc(C)cc3)c2=O)c1 the results were DT40 TDP1 CPT 16.4µM and TDP1 cell noCPT 11.6µM.
For Nc1nccnc1C(=O)OCC(=O)Nc1ccc2[nH]c(=O)[nH]c2c1 the results were DT40 TDP1 CPT inactive, uPA generation inactive, IL-1B inflam inh inactive, HT1080-NT tox inactive, HT1080 IDH1KD tx inactive and TDP1 cell noCPT inactive.
Cc1ccc(C)c(OCC(=O)N/N=C/c2ccc(N3CCOCC3)cc2)c1 was read as DT40 TDP1 CPT inconclusive, IL-1B inflam inh inactive, HT1080-NT tox inactive, HT1080 IDH1KD tx inactive and TDP1 cell noCPT inconclusive.
`CC(=O)NC(c1cccc(F)c1)c1nc(-c2ccc(N(C)C)cc2)cs1` (stereo not drawn) gave DT40 TDP1 CPT inconclusive, IL-1B inflam inh inactive, HT1080-NT tox inactive, HT1080 IDH1KD tx inactive and TDP1 cell noCPT inconclusive.
N#Cc1cccc(NC(=O)C2CCN(c3ncccn3)CC2)c1 was read as DT40 TDP1 CPT inactive and TDP1 cell noCPT inactive.
Screening S=C(NCCNC(=S)Nc1ccccc1)Nc1ccccc1 returned DT40 TDP1 CPT inactive, uPA generation inactive, IL-1B inflam inh inactive, HT1080-NT tox inactive, HT1080 IDH1KD tx inactive and TDP1 cell noCPT inactive.
For Cc1c(NC(=O)COc2cccc(Cl)c2Cl)c(=O)n(-c2ccccc2)n1C the results were DT40 TDP1 CPT inactive, uPA generation inactive, IL-1B inflam inh inactive, HT1080-NT tox inactive, HT1080 IDH1KD tx inactive and TDP1 cell noCPT inactive.
CC(C)Cn1c(N)c(C(=O)CSc2ccccc2)c(=O)n(C)c1=O was read as DT40 TDP1 CPT 16.4µM, uPA generation inactive, IL-1B inflam inh inactive, HT1080-NT tox inactive, HT1080 IDH1KD tx inactive and TDP1 cell noCPT 8.2µM.
`Cn1c(SCC(=O)Nc2ccc3c(c2)OCCO3)nnc1-c1ccncc1` gave DT40 TDP1 CPT inactive, uPA generation inactive, IL-1B inflam inh inactive, HT1080-NT tox inactive, HT1080 IDH1KD tx inactive and TDP1 cell noCPT inactive.
`CCO[C@H]1OC(C(=O)NCc2nc3ccccc3[nH]2)=C[C@@H](c2ccccc2)[C@@H]1CCCO` gave DT40 TDP1 CPT inconclusive, uPA generation inactive, IL-1B inflam inh inactive, HT1080-NT tox inactive, HT1080 IDH1KD tx inactive and TDP1 cell noCPT inconclusive.
CC1CCN(C(=O)Cn2cc(SCC(=O)NCc3ccc(F)cc3)c3ccccc32)CC1 was read as DT40 TDP1 CPT inconclusive and TDP1 cell noCPT 21µM.
For O=S(=O)(c1ccccc1)N1CCC(c2ccncc2)CC1 the results were DT40 TDP1 CPT inactive and TDP1 cell noCPT 21µM.
Cc1nc(Cc2nnc(SCC(=O)N3c4ccccc4NC(=O)C3(C)C)o2)cs1 was read as DT40 TDP1 CPT inactive, IL-1B inflam inh inactive, HT1080-NT tox inactive, HT1080 IDH1KD tx inactive and TDP1 cell noCPT 16µM.
For CCn1c(SCc2nc3ccccc3c(=O)[nH]2)nc2ccccc21 the results were DT40 TDP1 CPT inconclusive, uPA generation inactive, IL-1B inflam inh inactive, HT1080-NT tox inactive, HT1080 IDH1KD tx inactive and TDP1 cell noCPT 20.6µM.
